# Results taken from PubChem BioAssay (NCATS).
# Where “and” joins values, the source holds several entries; their conditions need not be identical. Identical values can stand only once. Records with an inconclusive call do not appear. A call without a number means that no potency is given here. Calls of active or inactive are those of the source. Unless noted, calls come from the whole dose curve.
# Tests used:
# [1] = MultiTox-Fluor Cytotoxicity Assay - LYMP1-001 - Live Cells (AID 947; active = well fitted curve in the direction sought with a large enough effect; an effect the other way counts as inactive or inconclusive)
# [2] = MultiTox-Fluor Cytotoxicity Assay - LYMP1-002 - Dead Cells (AID 960; active = well fitted curve in the direction sought with a large enough effect; an effect the other way counts as inactive or inconclusive; note: nearly all actives have a fitted effect of over 60% in size)
# Summary of the method: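 Dead-cell fluorescence (Ex/Em 485/520) after 16 h compound exposure at 37 C of LYMP1-002 lymphoblastoid cells in complete medium; AC50 by Hill equation, with data scaled between DMSO and 15 uM tetraoctylammonium bromide.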
# [3] = Cell Viability - LYMP2-009 (AID 968; active = well fitted curve in the direction sought with a large enough effect; an effect the other way counts as inactive or inconclusive; note: series mostly up to about 92 µM; nearly all actives have a fitted effect of over 55% in size)
# [4] = Cell Viability - LYMP2-015 (AID 971; active = well fitted curve in the direction sought with a large enough effect; an effect the other way counts as inactive or inconclusive; note: nearly all actives have a fitted effect of over 55% in size)
# Summary of the method: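 Cytotoxicity readout: decrease in intracellular ATP (CellTiter-Glo luminescence) in 2500 LYMP2-015 lymphoblastoid cells/well after 24 h compound exposure at 37 C. Concentration-response data fitted with the standard Hill equation to give AC50.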
# [5] = target: Estrogen receptor (Homo sapiens) (UniProt P03372); test: qHTS assay for small molecule antagonists of estrogen receptor alpha signaling (AID 588513; active = well fitted curve in the direction sought with a large enough effect in the signal ratio, with a control signal flat, not every such curve was filed as active; the % refers to the signal ratio)
# Chain of Estrogen receptor (Homo sapiens) (P03372 whole entry, looked up): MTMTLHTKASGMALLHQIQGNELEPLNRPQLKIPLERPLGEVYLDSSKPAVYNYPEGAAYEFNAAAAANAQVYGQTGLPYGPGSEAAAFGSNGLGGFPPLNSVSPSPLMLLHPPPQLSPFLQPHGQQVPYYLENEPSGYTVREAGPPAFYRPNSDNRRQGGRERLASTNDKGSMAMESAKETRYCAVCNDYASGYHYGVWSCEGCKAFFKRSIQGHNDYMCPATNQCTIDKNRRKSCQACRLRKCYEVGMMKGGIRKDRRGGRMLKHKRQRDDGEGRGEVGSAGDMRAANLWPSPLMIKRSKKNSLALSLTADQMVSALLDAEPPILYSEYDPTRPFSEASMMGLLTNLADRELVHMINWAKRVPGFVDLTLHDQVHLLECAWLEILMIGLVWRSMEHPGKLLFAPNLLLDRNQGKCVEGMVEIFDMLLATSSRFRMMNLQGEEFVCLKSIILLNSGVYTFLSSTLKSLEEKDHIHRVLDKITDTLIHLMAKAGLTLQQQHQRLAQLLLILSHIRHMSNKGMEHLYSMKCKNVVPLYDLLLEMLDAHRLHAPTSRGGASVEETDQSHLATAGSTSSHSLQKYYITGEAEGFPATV
# Summary of the method: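 Antagonist mode: inhibition of 0.5 nM 17-beta-estradiol-driven beta-lactamase reporter in HEK 293 ER-alpha-UAS-bla cells, 18 h at 37C, CCF4 readout after 2 h at RT. Normalised to estradiol and DMSO; titration fitted to Hill.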
# [6] = target: Peroxisome proliferator-activated receptor gamma (Homo sapiens) (UniProt P37231); test: qHTS assay for small molecule agonists of peroxisome proliferator-activated receptor gamma signaling (AID 588536; active = well fitted curve in the direction sought with a large enough effect in the signal ratio, with a control signal flat, not every such curve was filed as active; the % refers to the signal ratio)
# Chain of Peroxisome proliferator-activated receptor gamma (Homo sapiens) (P37231 whole entry, looked up): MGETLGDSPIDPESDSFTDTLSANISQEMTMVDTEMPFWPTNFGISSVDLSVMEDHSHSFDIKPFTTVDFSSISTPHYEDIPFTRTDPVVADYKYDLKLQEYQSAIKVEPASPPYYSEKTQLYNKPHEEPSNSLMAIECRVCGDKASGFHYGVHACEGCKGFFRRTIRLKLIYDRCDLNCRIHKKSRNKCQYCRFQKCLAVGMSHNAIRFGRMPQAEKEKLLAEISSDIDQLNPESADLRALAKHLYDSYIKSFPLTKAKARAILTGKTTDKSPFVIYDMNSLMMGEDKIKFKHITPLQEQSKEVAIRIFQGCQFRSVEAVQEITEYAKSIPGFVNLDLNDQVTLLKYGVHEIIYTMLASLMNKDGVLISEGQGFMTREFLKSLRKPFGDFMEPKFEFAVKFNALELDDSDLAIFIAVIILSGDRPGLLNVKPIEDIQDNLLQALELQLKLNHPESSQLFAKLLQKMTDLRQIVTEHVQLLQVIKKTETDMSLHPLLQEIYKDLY
# Summary of the method: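 Beta-lactamase reporter read-out: CCF4 fluorescence (ex 405, em 460/530 nm) after 2 h at RT. HEK293 GeneBLAzer cells were treated for 16 h at 37 C. Hill fits gave EC50 and efficacy versus 2 uM rosiglitazone (100%) and DMSO (0%).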
# [7] = target: Vitamin D3 receptor (Homo sapiens) (UniProt P11473); test: qHTS assay for small molecule agonists of vitamin D receptor signaling (AID 588543)
# Chain of Vitamin D3 receptor (Homo sapiens) (P11473 whole entry, looked up): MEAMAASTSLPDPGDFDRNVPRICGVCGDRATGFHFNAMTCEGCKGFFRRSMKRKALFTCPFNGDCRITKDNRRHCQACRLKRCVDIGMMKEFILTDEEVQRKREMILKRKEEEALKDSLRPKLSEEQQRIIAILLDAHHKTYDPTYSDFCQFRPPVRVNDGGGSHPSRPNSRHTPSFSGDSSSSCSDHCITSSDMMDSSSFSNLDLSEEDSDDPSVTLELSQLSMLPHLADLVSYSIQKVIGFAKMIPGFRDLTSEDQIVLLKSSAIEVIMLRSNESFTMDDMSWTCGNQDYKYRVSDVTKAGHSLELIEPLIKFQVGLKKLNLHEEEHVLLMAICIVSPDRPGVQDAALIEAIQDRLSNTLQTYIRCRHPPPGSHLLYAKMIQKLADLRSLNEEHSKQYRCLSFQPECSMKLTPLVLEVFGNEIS
# Summary of the method: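 Agonist-mode beta-lactamase reporter: HEK293T VDR-UAS-bla cells in charcoal-stripped 2% FBS, compound series 16 h 37 C, CCF4 2 h RT. EC50 from Hill fit, scaled against DMSO and 50 nM calcitriol control.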
# [8] = qHTS assay for small molecule agonists of retinoid X receptor alpha signaling (AID 588544); conditions: HEK293T RXRa-UAS-bla, beta-lactamase reporter, 18 h; 530 nm emission
# [9] = target: Retinoic acid receptor RXR-alpha (Homo sapiens) (UniProt P19793); test: as above
# Chain of Retinoic acid receptor RXR-alpha (Homo sapiens) (P19793 whole entry, looked up): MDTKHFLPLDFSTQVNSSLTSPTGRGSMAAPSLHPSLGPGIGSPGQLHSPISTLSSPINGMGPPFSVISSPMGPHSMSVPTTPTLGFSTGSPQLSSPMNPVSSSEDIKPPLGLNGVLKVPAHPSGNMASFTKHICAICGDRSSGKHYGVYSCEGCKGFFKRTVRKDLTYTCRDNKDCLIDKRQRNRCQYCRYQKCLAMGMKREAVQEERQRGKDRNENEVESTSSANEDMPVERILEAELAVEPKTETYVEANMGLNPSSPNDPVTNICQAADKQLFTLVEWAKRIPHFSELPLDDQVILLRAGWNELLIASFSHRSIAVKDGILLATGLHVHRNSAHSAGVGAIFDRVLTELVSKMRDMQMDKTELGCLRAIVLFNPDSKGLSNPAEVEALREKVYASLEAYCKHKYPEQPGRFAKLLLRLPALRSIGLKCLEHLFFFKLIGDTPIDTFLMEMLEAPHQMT
# [10] = target: Thyroid hormone receptor beta (Homo sapiens) (UniProt P10828); test: qHTS assay for small molecule antagonists of thyroid hormone receptor beta signaling (AID 588547; active = well fitted inhibition curve with a large enough effect in the signal ratio, with a control signal flat, not every such curve was filed as active; the % refers to the signal ratio;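 note: cells stimulated with 0.4 nM T3 agonist during compound exposure; series mostly up to about 77 µM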); conditions: TR-UAS-bla HEK293, beta-lactamase ratio, antagonist mode, 18 h
# Chain of Thyroid hormone receptor beta (Homo sapiens) (P10828 whole entry, looked up): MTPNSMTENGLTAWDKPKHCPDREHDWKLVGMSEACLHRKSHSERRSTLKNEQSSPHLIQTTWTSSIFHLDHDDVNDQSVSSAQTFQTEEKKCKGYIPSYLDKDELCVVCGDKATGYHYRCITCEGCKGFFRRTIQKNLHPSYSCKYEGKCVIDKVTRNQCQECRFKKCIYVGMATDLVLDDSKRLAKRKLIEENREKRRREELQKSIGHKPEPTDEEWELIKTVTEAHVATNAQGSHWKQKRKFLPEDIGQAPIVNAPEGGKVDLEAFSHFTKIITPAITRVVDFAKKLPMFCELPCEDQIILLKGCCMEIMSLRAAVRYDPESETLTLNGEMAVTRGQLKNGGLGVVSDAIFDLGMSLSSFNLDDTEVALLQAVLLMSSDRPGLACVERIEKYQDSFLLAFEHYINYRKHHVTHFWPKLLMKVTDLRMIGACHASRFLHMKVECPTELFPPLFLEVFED
# Summary of the method: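 TR-UAS-bla GripTite HEK293 cells in 2% charcoal/dextran FBS medium were preincubated 4 h at 37 C, given compound (0.59 nM to 92 uM) plus 0.4 nM T3 (final) for 18 h, then CCF4 for 2 h at RT; Hill fit gave IC50.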
# [11] = qHTS assay for small molecule activators of the p53 signaling pathway (AID 651743; active = well fitted activation curve with a large enough effect in the signal ratio, not every such curve was filed as active; the % refers to the signal ratio; note: series mostly up to about 92 µM); conditions: HCT-116 p53RE-bla, beta-lactamase FRET ratio, 16 h; activation: stronger effect = higher value
# Summary of the method: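 Agonist-mode quantitative HTS in HCT-116 cells carrying a p53-response-element beta-lactamase reporter; 16 h compound treatment at 37 C, then FRET substrate loading for 2 h at room temperature and fluorescence read.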
# [12] = qHTS assay for small molecule disruptors of the mitochondrial membrane potential - 1 hr assay (AID 651754); note: nearly all actives have a fitted effect of over 35% in size
# Summary of the method: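 Mitochondrial potential in living HepG2 cells after 1 hr compound treatment at 37C was read with Mito-MPS dye added for a further 30 min. Red aggregate and green monomer fluorescence were measured; loss of potential leaves dye as cytoplasmic monomers.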
# [13] = qHTS assay for small molecule disruptors of the mitochondrial membrane potential - 5 hr assay (AID 651755); note: nearly all actives have a fitted effect of over 40% in size
# Summary of the method: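 Seed HepG2 overnight, add compound, incubate 5 hr at 37C and 5% CO2, stain 30 min with Mito-MPS, then measure monomer (490/535 nm) and aggregate (540/590 nm) fluorescence.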
# [14] = target: Tumor necrosis factor (Homo sapiens) (UniProt P01375); test: qHTS assay to identify small molecules that stimulate Tumor Necrosis Factor-alpha (TNF-alpha) secretion (AID 651757; active = well fitted curve in the direction sought with a large enough effect in the signal ratio; the % refers to the signal ratio)
# Chain of Tumor necrosis factor (Homo sapiens) (P01375 whole entry, looked up): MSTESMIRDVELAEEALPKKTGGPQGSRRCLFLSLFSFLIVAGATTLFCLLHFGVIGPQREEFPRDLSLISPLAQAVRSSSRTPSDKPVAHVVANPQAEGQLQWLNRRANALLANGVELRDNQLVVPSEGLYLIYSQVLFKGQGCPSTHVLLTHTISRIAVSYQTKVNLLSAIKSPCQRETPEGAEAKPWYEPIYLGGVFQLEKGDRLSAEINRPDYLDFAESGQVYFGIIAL
# Summary of the method: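 Secreted TNF-alpha quantified by TR-FRET sandwich of two labeled anti-TNF-alpha antibodies, incubated 3 hr at room temperature. Preceded by 17 hr, 37 C compound treatment of THP-1 cells at 3000 cells/well.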
# [15] = qHTS assay for environmental chemicals that activate the Aryl hydrocarbon Receptor (AhR) signaling pathway (AID 651777; active = well fitted curve in the direction sought with a large enough effect; an effect the other way counts as inactive or inconclusive; note: nearly all actives have a fitted effect of over 15% in size); conditions: 1A2-DRE human hepatoma cells, luciferase, 24 h; activation: stronger effect = higher value
# Summary of the method: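 1A2-DRE human hepatoma reporter line; 1,200 cells/well; cmpd or DMSO 24 h, 37 C/5% CO2; One-Glo 30 min RT; luciferase lum.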
# [16] = qHTS assay for small molecule agonists of the antioxidant response element (ARE) signaling pathway measured by Nrf2-dependant transcriptional activity (AID 720636; active = well fitted curve in the direction sought with a large enough effect in the repeat runs; an effect the other way counts as inactive or inconclusive;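 note: HepG2 cells with an ARE-driven luciferase reporter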)
# Summary of the method: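 Cells: ARE-luc HepG2 with Nrf2-responsive luciferase. Medium contained 1% dialyzed FBS. Compound exposure lasted 16 hr at 37 C and 5% CO2, followed by ONE-Glo luciferase detection.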
# [17] = qHTS assay for small molecule antagonists of the retinoid-related orphan receptor gamma (ROR-gamma) signaling pathway - cell viability counter screen (AID 720652; active = well fitted curve in the direction sought with a large enough effect in the repeat runs; an effect the other way counts as inactive or inconclusive;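 note: CHO reporter cells with doxycycline-induced ROR-gamma expression; series mostly up to about 92 µM; compound exposure lasted 16 hr before ATP read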)
# Summary of the method: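 Cytotoxicity counter screen: intracellular ATP (CellTiter-Glo luminescence) measured in the doxycycline-induced CHO RORE-luciferase reporter line after 16 hr compound exposure at 37 C, 5% CO2.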
# [18] = target: Nuclear receptor subfamily 1 group I member 2 (Rattus norvegicus) (UniProt Q9R1A7); test: qHTS assay for small molecule activators of the rat pregnane X receptor (rPXR) signaling pathway (AID 651751; call rule not given here); conditions: rPXR reporter cells, luciferase (One-Glo), 24 h
# Chain of Nuclear receptor subfamily 1 group I member 2 (Rattus norvegicus) (Q9R1A7 whole entry, looked up): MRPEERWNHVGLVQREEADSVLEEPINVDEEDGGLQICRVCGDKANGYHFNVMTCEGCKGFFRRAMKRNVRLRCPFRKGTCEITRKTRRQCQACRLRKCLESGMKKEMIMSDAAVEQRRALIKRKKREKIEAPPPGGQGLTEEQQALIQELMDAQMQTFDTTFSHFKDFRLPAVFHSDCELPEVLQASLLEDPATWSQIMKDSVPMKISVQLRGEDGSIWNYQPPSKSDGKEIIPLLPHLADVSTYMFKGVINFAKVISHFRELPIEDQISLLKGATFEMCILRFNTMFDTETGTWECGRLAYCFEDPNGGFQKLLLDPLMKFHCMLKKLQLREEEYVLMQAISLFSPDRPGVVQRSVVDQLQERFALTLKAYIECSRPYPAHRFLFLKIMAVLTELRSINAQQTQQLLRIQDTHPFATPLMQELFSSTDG
# [19] = qHTS assay for small molecule activators of the human pregnane X receptor (PXR) signaling pathway (AID 720659; call rule not given here)
# [20] = target: Cytochrome P450 3A4 (Homo sapiens) (UniProt P08684); test: qHTS Assay for Inhibitors and Substrates of Cytochrome P450 3A4 (AID 884; active = well fitted curve in the direction sought with a large enough effect; an effect the other way counts as inactive or inconclusive; note: series mostly up to about 57 µM; nearly all actives have a fitted effect of over 50% in size)
# Chain of Cytochrome P450 3A4 (Homo sapiens) (P08684 whole entry, looked up): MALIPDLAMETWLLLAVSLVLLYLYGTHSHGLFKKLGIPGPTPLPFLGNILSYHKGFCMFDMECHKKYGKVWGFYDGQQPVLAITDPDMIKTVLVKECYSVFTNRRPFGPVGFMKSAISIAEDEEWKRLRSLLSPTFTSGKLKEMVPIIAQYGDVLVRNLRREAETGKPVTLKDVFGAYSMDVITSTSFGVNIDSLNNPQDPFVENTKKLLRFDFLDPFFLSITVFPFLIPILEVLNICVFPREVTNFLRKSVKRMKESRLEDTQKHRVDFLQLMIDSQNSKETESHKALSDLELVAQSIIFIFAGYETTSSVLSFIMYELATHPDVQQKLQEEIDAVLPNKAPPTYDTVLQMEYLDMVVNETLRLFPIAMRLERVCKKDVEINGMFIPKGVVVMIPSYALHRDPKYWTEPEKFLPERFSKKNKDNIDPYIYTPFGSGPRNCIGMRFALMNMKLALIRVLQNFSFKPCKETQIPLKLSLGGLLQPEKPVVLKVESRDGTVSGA
# Summary of the method: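 Luminescent readout of luciferin produced by CYP3A4 (20 nM) dealkylation of Luciferin-PPXE, 25 uM (its KM). NADPH-driven reaction ran 60 min at RT after 10 min compound preincubation; data scaled to 57 uM ketoconazole as 100% inhibition.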
SMILES,Potency [1],Potency [2],Potency [3],Potency [4],Potency [5],outcome [6],outcome [7],max response [8],outcome [9],activity change % (negative = inhibition) [10],activation [11],Potency [12],Potency [13],outcome [14],activation [15],Potency [16],Potency [17],max response [18],outcome [19],Potency [20]
Cc1ccc([N+](=O)[O-])cc1N,inactive,inactive,inactive,inactive,inactive,inactive,inactive,-6.56% and -2.61%,inactive,15.7% (inactive) and 9.17% (inactive),-1.56% (inactive) and -5% (inactive),inactive,inactive,inactive,6.03% (inactive) and 2.09% (inactive),inactive,inactive,0.691% (inactive) and 2.27% (inactive),inactive,–
CC1(C)CC(N=C=O)CC(C)(CN=C=O)C1 (configuration not stated),inactive,–,inactive,inactive,inactive,inactive,inactive,0.0281% and -13.4%,inactive,2.27% (inactive) and 3.24% (inactive),0.263% (inactive) and 0.482% (inactive),inactive,inactive,inactive,2.53% (inactive) and -0.0427% (inactive),inactive,inactive,1.05% (inactive) and -0.823% (inactive),inactive,–
ClCCCl,inactive,inactive,inactive,inactive,inactive,inactive,inactive,-4.78% and -12% and 1.75%,inactive,4.14% (inactive) and 2.63% (inactive) and 8.67% (inactive),0.154% (inactive) and -1.95% (inactive) and -0.964% (inactive),inactive,inactive,inactive,0.113% (inactive) and 1.25% (inactive) and 1.3% (inactive),inactive,inactive,1.44% (inactive) and 0.0885% (inactive) and 1.57% (inactive),inactive,inactive
